# This is a sample that favours compounds with a hit; in the whole collection about 7.3% have one here.
# uPA surface inh: qHTS for Inhibitors of Cell Surface uPA Generation; cell surface uPA generation assay, qHTS; Potency, µM (titrated, usually from 38.3 µM), inactives show top-dose activity change, negative = inhibition, most hits filed as inhibitors; hit rate 0.31% among 330,000; active means well fitted inhibition curve with a large enough effect; inconclusive means small, poorly fitted or top-dose-only effect; inactive means no such curve, though single readings can be large or run the other way; tested in mouse RAW 264.7 cells; further: on the % scale 0 is the no-effect control and ±100 the full control effect; nearly all actives have a fitted effect of over 55% in size
# Rab9 prom act: qHTS Assay for Rab9 Promoter Activators; Huh7 Rab9 promoter-luciferase reporter, luminescence, 24 h; Potency, µM (highest dose often 9.22 µM), for the others: top-dose activation, negative = inhibition, hits mostly activators; hit rate 2.8% among 320,000; AID 485297, 2010; further: % of control where 0% means no effect; nearly all actives have a fitted effect of over 60% in size
#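 Using Huh7 cells stably transfected with Rab9 promoter–luciferase, compounds were incubated 24 h at 37 °C, 5% CO2; luciferase luminescence was read 10 min after reagent addition.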
# ELG1 genotoxic: qHTS screen for small molecules that induce genotoxicity in human embryonic kidney (HEK293T) cells expressing luciferase-tagged ELG1. HEK293T ELG1-luciferase reporter, luminescence, 16 h. hit rate 1.3% among 330,000. Potency, µM (doses to about 46 µM), for the others: at the top dose activity change, positive = activation, usual class: activators; further: % of control where 0% means no effect; nearly all actives have a fitted effect of over 60% in size
#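 Quantitative HTS format in 1536-well plates. HEK293T ELG1-luciferase reporter cells receive test compound and are incubated 16 hr at 37 °C, 5% CO2; ONE-Glo added, 30 min room temperature, then luminescence read.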
# NPC1 prom act: qHTS Assay for NPC1 Promoter Activators; Huh7 NPC1 promoter luciferase reporter, 24 h; Potency, µM (series often up to 9.22 µM), for the others: at the top dose activation, usual class: activators; hit rate 2.4% among 320,000; further: % of control where 0% means no effect; nearly all actives have a fitted effect of over 60% in size
#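 Cells: Huh7 expressing luciferase under the NPC1 promoter, 1500/well. Seeded 2 h, compound added, incubated 24 h at 37 °C. Luciferase reagent, 10 min ambient, then luminescence.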
# SMN2 splice up: qHTS Assay for Enhancers of SMN2 Splice Variant Expression. AID 1458, 2008. HEK293 SMN2-luciferase splicing reporter, luminescence, 30-36 h. Potency, µM (doses to about 46.1 µM), for the others: top-dose activity change, positive = activation, hits mostly activators. hit rate 2.8% among 210,000; further: % of control where 0% means no effect; nearly all actives have a fitted effect of over 55% in size
#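 HEK293 cells carry an SMN2 minigene-luciferase reporter in which exon 7 inclusion puts luciferase in frame. Cells were seeded at 2000 cells/well, attached for 10-12 hours, then exposed to compounds for 30-36 hours at 37C before ONE-Glo luminescence.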
# FLuc modulator: qHTS profiling assay for firefly luciferase inhibitor/activator using purifed enzyme and Km concentrations of substrates (counterscreen for miR-21 project). hit rate 6.9% among 360,000. Potency, µM (titrated, usually from 57.5 µM), for the others: at the highest dose activity change, negative = inhibition, hits mostly inhibitors. AID 588342, 2011. purified FLuc, Km substrates, luminescence inhibition. Luciferin 4-monooxygenase (Photinus pyralis), P08659;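 further: plate controls were vehicle for no effect and reference inhibitor for full effect; nearly all actives have a fitted effect of over 55% in size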
# Target sequence (P08659 whole entry, looked up): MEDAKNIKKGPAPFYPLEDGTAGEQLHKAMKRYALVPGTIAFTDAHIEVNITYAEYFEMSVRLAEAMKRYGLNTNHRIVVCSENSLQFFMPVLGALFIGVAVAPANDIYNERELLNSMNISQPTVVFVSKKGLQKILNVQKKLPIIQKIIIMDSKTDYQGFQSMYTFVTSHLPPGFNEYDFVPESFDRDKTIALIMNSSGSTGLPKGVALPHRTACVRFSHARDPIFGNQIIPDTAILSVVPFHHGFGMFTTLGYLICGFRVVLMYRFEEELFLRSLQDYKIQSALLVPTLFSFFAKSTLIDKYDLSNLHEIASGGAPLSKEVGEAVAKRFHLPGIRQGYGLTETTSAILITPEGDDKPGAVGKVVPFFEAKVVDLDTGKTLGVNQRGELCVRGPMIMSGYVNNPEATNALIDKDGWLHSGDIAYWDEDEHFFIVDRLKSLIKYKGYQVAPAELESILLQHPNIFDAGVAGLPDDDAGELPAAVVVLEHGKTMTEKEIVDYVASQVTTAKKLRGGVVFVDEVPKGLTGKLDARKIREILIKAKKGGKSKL
#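 Purified P. pyralis luciferase (10nM final) with 10uM D-luciferin and 10uM ATP (Km levels) in 50mM Tris acetate pH 7.5, 10mM Mg acetate, 0.01% Tween-20, 0.05% BSA; qHTS 6-point titration, ~60 µM downward; luminescence read.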
# The depositor's hits bear a star; u = inconclusive; x = no result shown; ! = not confirmed by another sample; [ ] = remark or other dose. Unless noted, the call rests on the fitted dose curve; in most records, active means well fitted curve in the direction sought with a large enough effect; inconclusive means small, poorly fitted or top-dose-only effect, or another doubt; inactive means no such curve, though single readings can be large; an effect the other way counts as inactive or inconclusive. Potency means the concentration at half of the fitted maximal effect.
SMILES,uPA surface inh,Rab9 prom act,ELG1 genotoxic,NPC1 prom act,SMN2 splice up,FLuc modulator
COc1ccc(OC)c(/C=C/C(=O)NC2=NCCS2)c1,-5%,27%,-2%,u,1%,-13%
COc1ccc(/C=N/NC(=O)c2ccc(C)nc2)cc1O,4%,-2%,-2%,7%,x,-18%
Fc1ccc(NC(=S)Nc2ccc3nccnc3c2)cc1,-28%,15%,-10%,8%,-8%,u
Clc1ccc(-c2cc(CN3CCOCC3)no2)cc1,-3%,0.89µM*,u,1.6µM*,x,12µM*
Fc1cccc(Cl)c1Cc1noc(/C=C/c2ccccc2)n1,-2%,u,15%,u,x,13µM*
O=[N+]([O-])c1ccc2nc(-c3ccc(OC(F)F)cc3)cn2c1,-6%,1µM*,u,1µM*,x,u
CCN(CC)CCN(C(=O)c1ccc(C(=O)c2ccccc2)cc1)c1nc2cc3c(cc2s1)OCO3,-1%,5%,-11%,-2%,x,-3%
C/C(=N\NC(=O)c1c(Cl)c(C)nn1C)c1cccc(NC(=O)c2cccc(F)c2)c1,-4%,16%,-17%,2%,x,11µM*
Cc1ccnc(NC(=O)c2cccc(NC(=O)c3ccc(Cl)cc3)c2)c1,0%,x,x,x,x,x
COc1ccc(-c2nc(-c3ccc(Br)cc3)no2)c(OC)c1,6%,x,x,x,7.1µM*,1.2µM*
CC(C)Oc1ccc(C(=O)Nc2ncn[nH]2)cc1,-1%,u,u,u,x,u
c1ccc(-c2cnc(-c3ccc(-c4ncc(-c5ccccc5)o4)cc3)o2)cc1,x,x,x,x,21%[9.22 µM],x
COc1ccccc1Nc1ncnc2c1nc1n2CCCCC1,x,x,x,x,x,-14%
Cc1cc(C(=O)COC(=O)c2ccccc2O)c(C)n1CC1CCCO1 (configuration not stated),u,-29%,-9%,-27%,x,0.085µM*
Cc1ccc(C(=O)Nc2cccc(C(=O)N3CCOCC3)c2)cc1Cl,-20%,u,u,27%,x,9.5µM*
Cn1ncc2c(O/N=C(\N)c3ccc(C(F)(F)F)cc3)ncnc21,2.8µM*,-10%,-15%,-3%,x,4%
CCC(=O)N1CCc2cc(S(=O)(=O)N(C)c3cccc(C)c3)ccc21,x,x,x,x,8%,-2%
COc1cc(OC)c(NC(=O)Nc2ccc(OC)c(OC)c2)cc1Cl,-10%,-4%,12%,2%,23%,u
CCC(C)n1c(=N)c(C(=O)NCc2ccco2)cc2c(=O)n3cc(C)ccc3nc21 (configuration not stated),x,x,x,x,-1%,3%
CN1CCN(c2ccc(NC(=O)COc3ccccc3)cc2Cl)CC1,-7%,4µM*,u,4.5µM*,x,21µM*
CC(=O)c1cnc2c(-c3ccccc3)cnn2c1C,-2%,10%,u,13%,-3%,u
CC1(C(=O)NC2CCCCC2)Cc2ccccc2C(=O)N1Cc1ccc(Cl)cc1 (configuration not stated),x,x,x,x,-17%,2%
COCCn1c(C)cc(C(=O)COC(=O)c2cncc(Br)c2)c1C,5%,u,u,u,-6%,7.6µM*
CC(C)NC(=O)CCCN1C(=O)c2ccccc2Sc2ncccc21,-13%,-3%,0%,-5%,x,0%
Cc1ccc(-n2cc(CN3CCN(c4ccccn4)CC3)c(-c3ccc(F)cc3)n2)cc1,0%,12%,-7%,-5%,x,15µM*
SMILES,uPA surface inh,Rab9 prom act,ELG1 genotoxic,NPC1 prom act,SMN2 splice up,FLuc modulator
CCn1c(-c2cc(-c3ccc(C)c(C)c3)nc3ccccc23)n[nH]c1=S,x,3%,9%,-2%,x,3µM*
CC(C)Nc1ncnc2c1cnn2-c1ccccc1,u,0.35µM*,u,1.4µM*,0.63µM*,2.4µM*
C#CCNC(=O)C1=C[C@@H](C2CCCCC2)C[C@@H](OCc2ccc(CO)cc2)O1,-14%,-5%,5%,1%,x,15µM*
CN(C)c1ccc(C(=O)OCC(=O)NCCCc2ccccc2)cc1,2%,-2%[1.84 µM],1%,-4%,x,-14%
COC(=O)N[C@@H](c1cccc(C)c1)C(C(C)=O)C(=O)OC (some centres not stated),x,x,x,x,10%,x
O=C(COc1ccccc1)n1nc(-c2ccc(Cl)cc2)nc1NCc1ccco1,-7%,u,21µM*,29%,16µM*,u
COc1ccc2c(c1)Cc1sc(NC(C)=O)nc1-2,x,0.79µM*,8.2µM*,1µM*,5.6µM*,4.8µM*
CCOC(=O)Cn1c(=O)n(CC2CCCO2)c2nc(-c3cccc(C)c3)nc(C(N)=O)c21 (configuration not stated),x,x,x,x,x,-1%
COc1ccc2c(c1)O/C(=C\c1sccc1C)C2=O,-6%,u,18µM*,u,u,0.17µM*
CSc1ccc(S(=O)(=O)N2CCC(C(=O)NCCN3CCOCC3)CC2)cc1,6%,3%,-1%,-6%,x,1%
O=C(Nc1nnc(S(=O)(=O)Nc2ccccc2)s1)C1CCCCC1,9%,-6%,0%,-3%,x,8.5µM*!
COc1cc(OC)c(C(=O)NCc2nc(-c3ccccc3)no2)cc1OC,x,x,x,x,-17%,-6%
COc1ccc(Cn2c(=O)c3oc4ccccc4c3n(CC(=O)Nc3cc(C)cc(C)c3)c2=O)cc1,x,x,x,x,x,-7%
O=C(N/N=C/c1cccnc1)c1ccccc1,-17%,11%,10%,16%,x,u
O=C(N/N=C/c1cccs1)c1ccc2c(c1)OCO2,-14%,1.3µM*,9.2µM*,2.5µM*,13µM*,2.7µM*
CCc1cc2c(cc3c(=O)n(CC(=O)NCCc4ccccc4)ncn32)s1,x,x,x,x,0%,1%
CC(C)c1ccc(/C=N/NC(=O)CCNC(=O)c2ccccc2)cc1,-5%,u,23%,u,x,8.5µM*
O=C(Nc1ccc(-c2ccc3nncn3n2)cc1)C1CCCC1,-4%,14%,-3%,7%,u,19µM*
COc1cc(/C=N/NC(=O)c2ccc(F)cc2)ccc1OC(=O)c1ccco1,1%,-3%,6%,6%,5%,u
COc1cc2ccccc2cc1C(=O)NCC(c1cccs1)N(C)C (configuration not stated),-6%,u,16%,2.8µM*,u,5.4µM*
CCC(C)c1ccc(NC(=O)C2CC3CCC2C3)cc1 (configuration not stated),-3%,x,x,x,x,x
FC(F)Oc1ccc(N=C2SCC3CCCCN23)cc1 (configuration not stated),-2%,3.5µM*,u,2µM*,x,12µM*
N#C/C(=C/c1ccncc1)c1nc2ccccc2c(=O)[nH]1,-3%,-8%,-1%,-2%,x,u
COc1cc(OC)cc(C(=O)Nc2cccc(NC(=O)c3ccccc3)c2)c1,-1%,0%,-7%,-4%,x,17µM*
